The full list was thinned out, with hits kept by preference.
ALOX12 inh = Primary qHTS assay for inhibitors of human arachidonate 12S-lipoxygenase (ALOX12): Round 2. Polyunsaturated fatty acid lipoxygenase ALOX12 (Homo sapiens), P18054. purified 12hLO, xylenol orange hydroperoxide absorbance. Potency, µM (titrated, usually from 108 µM), actives largely listed as inhibitors. hit rate 1.1% among 580,000. AID 1671190, 2021
Target sequence (P18054 whole entry, looked up): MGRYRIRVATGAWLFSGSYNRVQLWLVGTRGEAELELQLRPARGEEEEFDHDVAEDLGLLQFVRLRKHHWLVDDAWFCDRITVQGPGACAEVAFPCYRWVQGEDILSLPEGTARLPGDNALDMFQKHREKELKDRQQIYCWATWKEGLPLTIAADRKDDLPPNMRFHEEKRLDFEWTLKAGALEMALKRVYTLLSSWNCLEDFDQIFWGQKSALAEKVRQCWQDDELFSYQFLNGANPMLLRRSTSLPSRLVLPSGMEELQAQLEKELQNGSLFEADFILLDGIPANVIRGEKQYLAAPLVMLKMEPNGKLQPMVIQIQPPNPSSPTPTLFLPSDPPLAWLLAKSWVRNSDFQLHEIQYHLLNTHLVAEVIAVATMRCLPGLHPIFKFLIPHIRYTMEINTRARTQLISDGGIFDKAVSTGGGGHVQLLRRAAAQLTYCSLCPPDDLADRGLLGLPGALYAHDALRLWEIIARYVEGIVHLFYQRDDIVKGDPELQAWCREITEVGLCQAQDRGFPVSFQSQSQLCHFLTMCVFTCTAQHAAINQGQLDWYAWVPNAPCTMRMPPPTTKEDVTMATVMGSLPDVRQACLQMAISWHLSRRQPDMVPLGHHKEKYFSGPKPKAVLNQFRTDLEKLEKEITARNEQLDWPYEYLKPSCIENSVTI
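Purified human 12hLO at 150 nM in 25 mM Hepes, 0.01% Triton X-100, pH 7.0, preincubated 15 min at room temperature with compound. Reaction started with 40 uM arachidonic acid, 30 min at room temperature. Hydroperoxide measured by Fe-xylenol orange, 573/405 nm absorbance ratio.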
HT1080 IDH1KD tx = qHTS for induction of synthetic lethality in tumor cells producing 2HG: qHTS for the HT-1080-IDH1KD cell line | HT-1080 IDH1 knockdown viability, ATP luminescence, 48 h | Potency, µM (doses to about 46.1 µM), actives largely listed as cytotoxic | hit rate 2% among 360,000 | AID 686971, 2013
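Knockdown cells (IDH1KD HT-1080) received compounds 2 h after plating at 750 cells/well and were kept 48 h at 37 °C in 5% FBS RPMI. A CellTiter-Glo luminescence read gave % activity for curve fitting.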
IL1B secr inh = qHTS for Inhibitors of Inflammasome Signaling: IL-1-beta AlphaLISA Primary Screen; AID 743279, 2014; activity change, % at 57.5 µM; THP-1 LPS/ATP IL-1B secretion, AlphaLISA, 16 h; hits give low values; hit rate 4.7% among 360,000; in the data active = activity change below about -50%; inconclusive = mostly about -30% to -49%
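THP-1 cells pretreated 1 hr with compounds (up to 57.5 uM final), then stimulated with LPS (250 ng/mL final) plus ATP (1.25 mM final); secreted IL-1B measured by AlphaLISA after 16 hr, decreased signal indicating inhibition.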
HT1080-NT tox = qHTS for induction of synthetic lethality in tumor cells producing 2HG: qHTS for the HT-1080-NT fibrosarcoma cell line | hit rate 1.6% among 360,000 | HT-1080-NT fibrosarcoma viability, CellTiter-Glo ATP luminescence, 48 h | Potency, µM (series often up to 46.1 µM), most hits filed as cytotoxic;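 also: NT is the 2HG producing partner of a matched IDH1 knockdown line; nearly all actives have a fitted effect of over 55% in size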
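Toxicity toward the 2HG-producing NT line was scored as %Activity, normalised to DMSO and no-cell wells, from CellTiter-Glo luminescence after 48 hours' treatment.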
DT40 TDP1 no CPT = qHTS for Inhibitors of human tyrosyl-DNA phosphodiesterase 1 (TDP1): qHTS in cells in absence of CPT | DT40 Tdp1-/- hTDP1 cells, no CPT, ATP luminescence, 48 h | Potency, µM (doses to about 46.2 µM), hits mostly inhibitors | hit rate 15% among 420,000 | AID 686978, 2013; also: nearly all actives have a fitted effect of over 55% in size
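Compound effects on proliferation are scored in DT40 Tdp1-/-;hTDP1 cells in the absence of CPT. ATP levels (CellTiter-Glo luminescence) are recorded after a ≥48 hr, 37 °C incubation.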
DT40 TDP1 CPT = qHTS for Inhibitors of human tyrosyl-DNA phosphodiesterase 1 (TDP1): qHTS in cells in presence of CPT; Potency, µM (highest dose often 46.2 µM), most hits filed as inhibitors; chicken DT40 Tdp1-/-;hTDP1 cells + 20 nM CPT, ATP luminescence, 48 h; AID 686979, 2013; hit rate 12% among 420,000; also: nearly all actives have a fitted effect of over 55% in size
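Chicken DT40 Tdp1-/- cells stably complemented with human TDP1 were seeded at 400 cells/well in medium containing 20 nM camptothecin, exposed to pin-transferred compounds, and grown at 37 °C for at least 48 hr. Viability was read as ATP luminescence.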
Hits are given with their value; . = inactive; ? = inconclusive; / = no result given; [ ] = remark or other dose. Unless noted, calls follow the shape of the dose curve; as a rule, active = well fitted curve in the direction sought with a large enough effect; inconclusive = small, poorly fitted or top-dose-only effect, or another doubt; inactive = no such curve, though single readings can be large; an effect the other way counts as inactive or inconclusive.

SMILES	ALOX12 inh	HT1080 IDH1KD tx	IL1B secr inh	HT1080-NT tox	DT40 TDP1 no CPT	DT40 TDP1 CPT
O=S(=O)(N=C1SCCS1)c1ccccc1	.	/	/	/	/	/
O=C(COC(=O)c1cccc(S(=O)(=O)N2CCCCC2)c1)NCc1ccc2c(c1)OCO2	.	/	/	/	/	/
Nc1cccc(CCc2nc3cc4ccccc4cc3[nH]2)c1	.	10.3µM	?	?	4.11µM	3.26µM
C=C(Cl)CN1CCN(CC2CCCO2)CC1 (configuration not stated)	.	/	/	/	/	/
CC(=O)N1CCCc2cc(S(=O)(=O)N3CCC(C(=O)NCc4cccc(C)c4)CC3)ccc21	.	/	/	/	?	.
Cc1ccc2c(=O)n3c(nc2c1)C(Cc1ccc(O)cc1)NC(=O)c1cc2ccccc2cc1-3 (configuration not stated)	.	6.51µM	.	5.17µM	18.4µM	?
COc1ccc2[nH]c(=O)c(CN(Cc3cccs3)S(=O)(=O)c3c(C)ccc4nsnc34)cc2c1	.	?	?	.	18µM	4.1µM
CCc1cccc2c1Sc1ccccc1CC2N1CCNCC1 (configuration not stated)	?	?	-93	.	16µM	16µM
COc1ccc([C@H]2CC(=O)C=C(c3ccc(F)cc3OCc3ccccc3)C2)cc1OC	.	.	?	.	20.6µM	?
O=C(Oc1oc(-c2ccco2)nc1C=Nc1ccccc1)c1ccoc1	.	.	-68	.	12µM	5.2µM
Nc1cc(OC(=O)c2c(F)cccc2Cl)nn1S(=O)(=O)c1ccccc1	.	.	-94	.	.	.
Cc1ccccc1N(C(=O)Cn1nnc(-c2ccc(F)cc2)n1)C(C(=O)NC(C)(C)C)c1ccncc1 (configuration not stated)	.	.	-57.1	.	.	.
COc1ccc(CNC(=O)C2CCN(C(=O)c3sccc3-n3cccc3)CC2)cc1	.	.	?	.	.	.
N#C/C(=N\Nc1ccc(S(=O)(=O)N2CCCCCC2)cc1)C(N)=S	?	.	.	?	?	?
O=C(O)c1ccc(CN2CC[C@@H](c3ccc4ccccc4c3)[C@H](O)C2)cc1	.	/	/	/	/	/
COc1cc(C(=O)NCCc2c[nH]c3ccccc23)ccc1OCc1c(C)noc1C	.	.	-77	.	18µM	?
COc1cc2c(C=O)c3c4c(cc(OC)c(OC)c4c2cc1OC)CCN3C	/	/	/	/	12µM	12µM
Cc1cccc(CNc2ncnc3ccc(-c4ccc5c(c4)OCCO5)cc23)c1	50.1µM	/	/	/	/	/
Cc1ccc(S(=O)(=O)N2[C@@H](c3ccc(Br)cc3)C(C(=O)O)=CC[C@H]2c2ccc(C(C)C)cc2)cc1	35µM	.	.	.	?	?
Oc1ccccc1-c1nc(NC2CCCC2)c2ccccc2n1	.	?	.	?	.	.
Cc1ccc(NC(=O)N/C=C/c2ccco2)cc1	?	.	.	.	.	?
Cc1cccc(NC(=S)NC2CCCCC2)n1	40µM	.	.	?	?	26µM
O=C(c1ccc2c(=O)n(Cc3ccco3)c(=S)[nH]c2c1)N1CCN(Cc2ccc3c(c2)OCO3)CC1	/	.	/	.	11µM	14µM
Cc1[nH]c2ccc(C(=O)OC(C)C(=O)NC3CC3)cc2c1C (configuration not stated)	.	/	/	/	/	/
CCOc1cc(C2C(C(=O)c3ccc(C)o3)=C(O)C(=O)N2CCc2ccccc2)ccc1O (configuration not stated)	8.9µM	.	.	.	.	.
SMILES	ALOX12 inh	HT1080 IDH1KD tx	IL1B secr inh	HT1080-NT tox	DT40 TDP1 no CPT	DT40 TDP1 CPT
COc1cc2nc(N(C)CCCNC(=O)C3CCCO3)nc(N)c2cc1OC (configuration not stated)	.	/	/	/	.	.
C[C@@H]1CC=C[C@H]2[C@H]1C(=O)N(Cc1ccccc1)[C@H]2c1ccc(F)c(-c2ccc(N(C)C)cc2)c1	.	.	.	?	15µM	8.2µM
Clc1ccc(CN2CCc3c([nH]c4ccccc34)C2)cc1Cl	?	?	-70	?	15µM	?
Cc1ccccc1C(C(=O)NCc1ccco1)N(CC1CCCO1)C(=O)Cn1nnc2ccccc21 (configuration not stated)	.	.	.	.	.	?
Cc1cc(C)c(NC(=O)C2CCCN(C(=O)c3cnn(-c4ccccc4)c3-n3cccc3)C2)c(C)c1 (configuration not stated)	.	/	/	/	?	?
Nc1ccc(O)cc1	?	/	/	/	12µM	7.7µM
COc1ccc(S(=O)(=O)N2CCC(C(=O)Nc3cc(Cl)ccc3N3CCOCC3)CC2)cc1OC	.	.	?	.	?	?
CC(=O)Nc1ccc(S(=O)(=O)N2CCSc3ccccc32)cc1	.	13µM	.	21µM	3.7µM	4.1µM
CC(C)N1CCCC(CNC(=O)CCc2ncc(-c3ccccc3)o2)C1 (configuration not stated)	.	/	/	/	/	/
C[C@@H]1[C@H]2[C@@H](O[C@@H]3O[C@H](CO)[C@@H](O)[C@H](O)[C@H]3O)OC=C(C(=O)O)[C@H]2C[C@@H]1O	.	.	.	?	7.3µM	7.3µM
CCN(CC)S(=O)(=O)c1cccc(NC(=O)CSc2nc3ccccc3[nH]2)c1	.	.	-57.3	.	16.4µM	23.1µM
Cc1sc2ncnc(N3CCN(C(=O)c4ccco4)CC3)c2c1C	.	.	.	.	21µM	.
O=C(/C=C/c1ccccc1)NC(NC(=S)Nc1ccc(Cl)cc1)C(Cl)(Cl)Cl (configuration not stated)	?	18.4µM	?	?	5.17µM	16.4µM
Cc1cccc(-c2nc(CN3CCCC(C(=O)NC4CCCC4)C3)c(C)o2)c1 (configuration not stated)	.	?	.	?	12µM	?
C=CC[n+]1c(C)csc1Nc1ccc(C)cc1	?	.	.	.	?	.
CNC(=O)CCn1ncc2cc(OC3CCc4cccc(-c5ccncc5)c43)ccc21 (configuration not stated)	.	/	/	/	/	/
COc1cccc(CNC(=O)[C@H]2CCCN2C(=O)[C@H]2CCCN2C(=O)c2ccc(C)cc2)c1	.	/	/	/	/	/
COc1ccc(C(=O)N2CCC3(CC2)NC(=O)N(Cc2ccccc2)C3=O)cc1	.	/	/	/	/	/
CC(C)NS(=O)(=O)c1cccc2nsnc12	.	.	.	.	.	.

Screening data (PubChem)
